Data: the supplement of paper PMC13380429

Experiments:
[1] = system: Vero E6 infected with SARS-CoV-2; test: morphology score (similarity to uninfected cells); higher = more like uninfected cells; details: 24 h
[2] = system: Vero E6 infected with SARS-CoV-2; test: SARS-CoV-2 infection rate relative to infected DMSO; higher = more infection, active = 60 or less; details: 24 h

SMILES	morphology score [1]	SARS-CoV-2 infection rate [2]
OC[C@H]1NC[C@@H](O)[C@@H](O)[C@@H]1O [1-deoxymannojirimycin] (10 µM)	-0.0915	102% (inactive)
Cn1ccc2cc3c(cc21)CCN3C(=O)Nc1cccnc1 (10 µM)	0.204	99% (inactive)
COc1ccc(/C=C/C(=O)Nc2ccccc2C(=O)O)cc1OC [tranilast] (10 µM)	0.0917	108% (inactive)
O=C1c2cccnc2OC[C@@H]2CCCN12 (10 µM)	-0.0333	108% (inactive)
C[C@]1(Cn2ccnn2)[C@H](C(=O)O)N2C(=O)C[C@H]2S1(=O)=O [tazobactam] (10 µM)	0.0668	108% (inactive)
O=C1CN(/N=C/c2ccc(-c3ccc([N+](=O)[O-])cc3)o2)C(=O)N1 [dantrolene] (10 µM)	0.0672	110% (inactive)
Cc1c(C)c2c(c(C)c1O)CCC(C)(C(=O)O)O2 (configuration not stated) [trolox] (0.833333 µM)	0.0965	98.5% (inactive)
CC(C)(C)C#Cc1cc(N(C(=O)[C@H]2CC[C@H](C)CC2)[C@H]2CC[C@@H](O)CC2)c(C(=O)O)s1 (10 µM)	-0.117	107% (inactive)
CC(O)c1cc(C(=O)N[C@@H](C)Cn2ccc(-c3ccc(C#N)c(Cl)c3)n2)n[nH]1 (some centres not stated) (10 µM)	0.201	106% (inactive)
CCCc1nc2c(C)cc(-c3nc4ccccc4n3C)cc2n1Cc1ccc(-c2ccccc2C(=O)O)cc1 [telmisartan] (10 µM)	0.215	100% (inactive)
CC(C)NCC(O)COc1cccc2ccccc12 (configuration not stated) [propranolol] (10 µM)	0.148	103% (inactive)
